Our source for the Potency values is PubChem BioAssay (NCATS).

Records with an inconclusive call do not appear. A call without a number means that no potency is given here. Activity calls are given as the source filed them. Calls come from the whole dose curve; as a rule, active = well fitted inhibition curve with a large enough effect; inconclusive = small, poorly fitted or top-dose-only effect; inactive = flat fitted curve, though single readings scatter.

In this test the target is Aldehyde dehydrogenase, mitochondrial (Homo sapiens) (UniProt P05091). Kind of test: qHTS for Inhibitors of the Aldehyde Dehydrogenase Family (ALDH2) Primary screen (AID 2061308). Note: nearly all actives have a fitted effect of over 55% in size. Particulars: ALDH2 enzyme inhibition qHTS, 1536-well; series mostly up to 56 µM.
In the case of `O=C(N[C@H]1CCN(C(=O)c2cc(C(F)(F)F)cc(C(F)(F)F)c2)[C@H](Cc2ccc(Cl)cc2)C1)c1ccnc2ccccc12`, the Potency result is “inactive”. The entry for `COc1ccccc1-c1ccc(=O)n(CC(=O)NCCc2ccccc2)n1` is “inactive”. As to `O=C(Cn1nc(-c2ccc(OC(F)(F)F)cc2)ccc1=O)NCCc1ccccc1`, the Potency entry was “inactive”. Turning to `Fc1cc(Nc2nc(-c3ccncc3)nc3ccccc23)ccc1-c1cccc(C(F)(F)F)c1`, the Potency entry is “inactive”. Under `Cc1cc(N[S+](=O)([O-])c2ccc(NC(=O)Cc3ccc4c(c3)CCO4)cc2)no1` stands “inactive”. The entry for `CCOC(=O)CC(=O)Nc1ncnc2c1C(c1ccccc1)c1c(ccc3ccccc13)O2` (stereo not given) is “inactive”; for `COc1ccc(C2Nc3ccccc3C(=O)N2Cc2cccc(OC)c2OC)cc1COc1c(C)cc(NC(C)=O)cc1C` (stereo not given) it is “inactive”; for `O=C(N[C@H]1CCCc2c1cnn2-c1ccc(F)cc1F)c1ccccn1` it is “inactive”. Under `O=C(OCC#CCSc1nnc(-c2ccc3ccccc3c2)o1)c1ccsc1` stands “inactive”; under `Cc1cccc(CNc2ccnc(-c3ccc(F)cc3F)n2)c1`, “inactive”.

Take `O=C(Cc1ccc2ccccc2c1)Nc1ccc(S(=O)(=O)Nc2nccs2)cc1`: the Potency result was “inactive”. Consider `FC(F)(F)c1cc(-c2ccc(CNc3nc(-c4ccccc4C(F)(F)F)nc4ccccc34)cc2)ccc1Cl`, for which the Potency entry was “inactive”. Under `CCOc1ccc(CCNC(=O)c2ccc3ccccc3n2)cc1OCC` stands “inactive”; under `Cc1ccc(OCCn2c(CCNC(=O)c3cccc4cc[nH]c34)nc3ccccc32)cc1`, “inactive”; under `O=S1(=O)N=C(Oc2ccccc2C(F)(F)F)c2ccccc21`, “inactive”. The entry for `Cc1ccc(-c2cc(C(=O)Nc3ccc(-n4cncn4)cc3)c3ccccc3n2)cc1C` is “inactive”. Take `Cc1ccc(C(=O)[C@H]2CC[C@@H](C(=O)Nc3ccc(S(=O)(=O)Nc4nccs4)cc3)C2)cc1C`: the Potency result was “inactive”. The entry for `OC[C@H]1O[C@@H](O[C@H]2[C@H](OCCc3ccccc3)O[C@H](CO)[C@@H](O)[C@@H]2O)[C@H](O)[C@@H](O)[C@@H]1O` is “inactive”. As to `FC(F)(F)c1ccccc1-c1nc(NCC#Cc2cccnc2)c2ccccc2n1`, the Potency entry was “inactive”. Under `CCNc1nc(C#N)nc2c1ncn2-c1cc(F)cc(F)c1` stands “inactive”; under `N=c1c2c(ncn1-c1ccccc1)Oc1ccc3ccccc3c1C2c1ccc2c(c1)OCO2` (stereo not given), “inactive”. Under `Cc1nc(-c2ccccc2)oc1-c1ccc2ncnc(NCCc3cnc[nH]3)c2c1` stands “inactive”; under `Cc1ccc(NS(=O)(=O)c2ccc3c(c2)N(C)CCO3)cc1C`, “inactive”. On to `NC(=O)C1CCN(c2nnc(-c3ccc4c(c3)OCCCO4)s2)CC1`, for which the Potency entry was “inactive”. The entry for `CN1CCN(c2cccc(Nc3nn4c(=O)c5ccccc5nc4s3)c2)CC1` is “inactive”; for `COC(=O)c1ccccc1NC(=O)c1ccc(F)cc1` it is “inactive”; for `Cn1c2cc(Br)sc2c2cnn(Cc3ccccc3F)c(=O)c21` it is “inactive”.

Consider `O=C(Nc1ccc(S(=O)(=O)Nc2nccs2)cc1)c1ccnc2ccccc12`, for which the Potency entry was “inactive”. For `Cc1nc(N2CCOCC2)c2nc(-c3ccccc3)n(CCN3CCCCC3)c2n1`, the Potency result was “inactive”. Under `Cc1cc(C)nc(NC(=S)N2CCN(c3ccc(Cl)cc3S(C)(=O)=O)CC2)c1` stands “inactive”; under `CN(C)c1cnc2c(O)cccc2c1`, “inactive”; under `O=[S+]([O-])(c1ccc2c(c1)OCCO2)N1CCN([S+](=O)([O-])c2c(F)cc(O)cc2F)CC1`, “inactive”. Regarding `Cc1cccc(-n2cnc3cc(C(=O)N4CCOCC4)ccc32)c1`, the Potency entry was “inactive”.

`Cc1nc2ccccn2c1C(O)(c1ccccc1)c1ccccc1`: the Potency result is “inactive”.

As for `Cc1ccc(-c2ccc(=O)n(CCNC(C)c3ccco3)n2)cc1` (stereo not given), the Potency result was “inactive”. The entry for `Cc1cc(F)ccc1S(=O)(=O)Nc1cnccc1C(=O)Nc1nc(-c2ccccc2)cs1` is “inactive”.

As to `COc1c/c(=C2\C=c3ccccc3=N2)[nH]/c1=C\c1[nH]c(C)cc1C`, the Potency result is “inactive”. Under `N#CN/C(=N\c1nnc(-c2ccncc2)s1)Nc1ccc(F)c(C(F)(F)F)c1` stands “inactive”; under `Cc1c(P(=S)(c2ccccc2)c2ccccc2)c2ccccc2n1C(=O)Cc1ccccc1`, “inactive”; under `O=C1CCCC2=C1C(c1[nH]ncc1Cl)NC(=NCc1ccoc1)N2` (stereo not given), “inactive”.
